# Source: PubChem (National Center for Advancing Translational Sciences (NCATS))
# This is a sample that favours compounds with a hit; in the whole collection about 7.9% have one here.
# MCF10A rerep = A quantitative high throughput screen for small molecules that induce DNA re-replication in MCF 10a normal breast cells; MCF 10A DNA re-replication, Hoechst nuclear intensity, 48 h; Potency, µM (titrated, usually from 46.1 µM), for inactives: top-dose activity, positive = re-replication, most hits filed as activators; 350,000 compounds, 2.9% hits; AID 624296, 2012; also: % of control where 0% means no effect; nearly all actives have a fitted effect of over 50% in size
# KB-3-1 cytotox = qHTS assay for MDR1-selective chemotherapeutics: Primary screen using the parental adenocarcinoma cell KB-3-1. 400,000 compounds, 1.4% hits. Potency, µM (series often up to 46.1 µM), most hits filed as cytotoxic. KB-3-1 viability, CellTiter-Glo ATP luminescence, 72 h; also: % is scaled to controls: 0 for no effect and ±100 for the full control effect; nearly all actives have a fitted effect of over 60% in size
#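 Parental KB-3-1 adenocarcinoma cells in phenol-red-free DMEM with 10% FBS were pin-treated with compounds at several concentrations, incubated 72 h at 37 °C, and viability read by CellTiter-Glo luminescence; concentration-effect curves were fitted after normalization.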
# SW480 rerep = A quantitative high throughput screen for small molecules that induce DNA re-replication in SW480 colon adenocarcinoma cells | 340,000 compounds, 1.8% hits | Potency, µM (highest dose often 46.1 µM), without a hit: at the top dose re-replication activation, actives largely listed as activators | AID 624297, 2012 | SW480 DNA re-replication, Hoechst DNA content imaging, 48 h; also: % of control where 0% means no effect; nearly all actives have a fitted effect of over 55% in size
#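 Hoechst fluorescence of nuclei (405 nm excitation, 500-530 nm emission) measured by plate-scanning imager after 48 hr compound exposure at 37 C; re-replication scored as increased number of nuclei with elevated intensity.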
# HT1080 IDH1KD tx = qHTS for induction of synthetic lethality in tumor cells producing 2HG: qHTS for the HT-1080-IDH1KD cell line; 360,000 compounds, 2% hits; HT-1080 IDH1 knockdown viability, ATP luminescence, 48 h; Potency, µM (titrated, usually from 46.1 µM), without a hit: top-dose activity, negative = toxicity, usual class: cytotoxic;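 also: 0% = DMSO wells and -100% = cell-free medium wells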
#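 Knockdown cells (IDH1KD HT-1080) received compounds 2 h after plating at 750 cells/well and were kept 48 h at 37 °C in 5% FBS RPMI. A CellTiter-Glo luminescence read gave % activity for curve fitting.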
# HT1080NT lethal = qHTS for induction of synthetic lethality in tumor cells producing 2HG: qHTS for the HT-1080-NT fibrosarcoma cell line; HT-1080-NT fibrosarcoma viability, CellTiter-Glo ATP luminescence, 48 h; AID 686970, 2013; 360,000 compounds, 1.6% hits; Potency, µM (top dose mostly 46.1 µM), without a hit: top-dose activity, negative = less viability, most hits filed as cytotoxic;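 also: NT is the 2HG producing partner of a matched IDH1 knockdown line; 0% = DMSO-treated cells and -100% = media-only wells without cells; nearly all actives have a fitted effect of over 55% in size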
#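 Luminescent CellTiter-Glo readout after 48 hours of compound exposure at 37 degrees C defined viability of HT-1080-NT cells. Activity was normalized to DMSO wells and cell-free media wells; concentration-response curves were fitted and assigned curve classes.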
# KB-V1 cytotox = qHTS assay for MDR1-selective chemotherapeutics: Primary screen using the drug-selected MDR subline cells KB-V1 | KB-V1 MDR cells viability, CellTiter-Glo, 72 h | Potency, µM (titrated, usually from 46.1 µM), actives largely listed as cytotoxic | 400,000 compounds, 3.4% hits | AID 1347076, 2019; also: % is scaled to controls: 0 for no effect and ±100 for the full control effect; nearly all actives have a fitted effect of over 60% in size
#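 Cells of the MDR subline KB-V1 are plated, dosed with compound at multiple concentrations, and incubated 72 h at 37 degrees C; CellTiter-Glo is then added and luminescence read after 10 min.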
# The depositor's hits bear a star; i = inactive; ? = inconclusive; . = not tested or not shown; [ ] = dose if it differs, or a comment. Calls follow the shape of the dose curve; as a rule, active = well fitted curve in the direction sought with a large enough effect; inconclusive = small, poorly fitted or top-dose-only effect, or another doubt; inactive = no such curve, though single readings can be large; an effect the other way counts as inactive or inconclusive. Potency is read from the fitted curve at half-maximal effect.
SMILES,MCF10A rerep,KB-3-1 cytotox,SW480 rerep,HT1080 IDH1KD tx,HT1080NT lethal,KB-V1 cytotox
COc1ccccc1C(CCNCc1ccc(N(C)C)cc1)c1ccc(OC(C)C)cc1 (configuration not stated),16.8%,?,?,?,?,i
O=C(NCC1CCCC(CNC(=O)N2CCc3ccccc32)C1)N1CCc2ccccc21 (configuration not stated),22.6%,i,?,20µM*,?,5.17µM*
COc1cc(OC)c(NC(=O)c2c(C)nn(-c3ccc(C)cc3)c2-n2cccc2)cc1Cl,.,23.1µM*,.,.,.,?
COc1ccc(S(=O)(=O)n2nc(C)c(S(=O)(=O)N3CCCCCC3)c2C)cc1OC,.,i,.,.,.,?
Cc1cc(N2C3CCC2CC(O)(c2ccc(F)cc2)C3)nc(-c2ccccc2)n1 (configuration not stated),0.6%,i,-0.5%,-4.0%[9.24 µM],14.1µM*,i
Cc1ccc(NC(=O)Cc2ccccc2)cc1S(=O)(=O)N1CCOCC1,3.9%,i,-3.5%,5.2%,7.5%,23.1µM*
COc1cc2c(C(=O)N3CCN(c4cccc(Cl)c4)CC3)cn(C)c(=O)c2cc1OC,?,?,?,11.6µM*,?,?
COC(=O)c1cc2oc(C)cc2n1Cc1cc(C)ccc1C,.,i,.,.,.,i
O=C(C[n+]1ccccc1)c1cccc([N+](=O)[O-])c1,.,i,.,.,.,i
CC(NC(=O)c1ccnc(C(C)(C)C)c1)c1ccccc1 (configuration not stated),5.9%,?,10.3%,3.9%,2.4%,18.4µM*
O=C(CCC1N=C2c3ccccc3N=C(SCc3ccc(Cl)cc3)N2C1=O)NCc1ccco1 (configuration not stated),?,?,?,-19.6%,-3.0%,6.51µM*
CCCN(CCC)c1nc(N)c(C#N)c(CC#N)c1C#N,6.51µM*,i,13.6%,-12.8%,-11.0%,i
CCc1cccc2c(C(=O)CN3C(=O)NC4(CCCCC4)C3=O)c[nH]c12,13µM*,?,-1.3%,?,-26.1%,?
CCCn1c(=O)[nH]c2ccccc21,-1.5%,i,-6.5%,9.2%,16.7%,i
CC1CC(C)CN(S(=O)(=O)CCNC(=O)c2ccccc2)C1 (configuration not stated),4.5%,i,-4.5%,13.2%,12.3%,?
O=c1c2oc3ccccc3c2ncn1Cc1ccc(Br)cc1,.,i,.,.,.,i
O=C(CCC1N=C2c3ccccc3N=C(SCc3ccc(Cl)cc3)N2C1=O)NC1CCCCC1 (configuration not stated),.,i,.,.,.,i
CCOc1ccc(OCC)c(NC(=O)C2CCCN(C(=O)c3ccc(Cl)cc3)C2)c1 (configuration not stated),4.7%,i,-1.5%,12.7%,11.2%,7.31µM*
O=C(c1ccccc1)c1ccccc1,-2.0%,i,0.4%,4.8%,-10.0%,i
N#Cc1ccc(C(=O)N2CCN(C(=O)C3CCCO3)CC2)cc1 (configuration not stated),-1.1%,i,-19.3%,-2.2%,-0.4%[9.24 µM],i
Cc1csc(NC(=O)CSc2ncnc3c2cnn3-c2ccccc2Cl)n1,22.4µM*,?,21.2%,?,?,?
O=C(NCCN1CCOCC1)c1ccc2c(c1)N(Cc1c(F)cccc1Cl)C(=O)c1ccccc1S2,?,i,5.8µM*,-2.0%,-18.3%,i
COc1cc2c(NC3CCN(C(C)C)CC3)nc(N3CCCN(C)CC3)nc2cc1OCCOCCN(C)C,.,?,.,.,.,i
CCCCOC(=O)c1ccc(NC(=O)c2csnn2)cc1,.,i,.,.,.,i
Cc1cc(C)nc(NC(=NCCc2c[nH]c3ccccc23)NC(=O)Nc2ccc(Cl)cc2)n1,27.9%,i,18.6%,?,-12.8%,8.2µM*
SMILES,MCF10A rerep,KB-3-1 cytotox,SW480 rerep,HT1080 IDH1KD tx,HT1080NT lethal,KB-V1 cytotox
CCCS(=O)(=O)c1nc(S(=O)(=O)c2ccc(C)cc2)c(N2CCN(C)CC2)s1,-1.9%,i,32.9%,12.6%,6.3%,i
Oc1ccccc1-c1cc(-c2ccc(F)cc2)n[nH]1,?,?,-1.8%,18.4µM*,?,?
COc1ccc(CNC(=O)C2CCN(S(=O)(=O)c3cccc4nonc34)CC2)cc1,-21.8%,i,-15.0%,5.8%,8.7%,i
CCCCCCCCCn1c2c(c(=N)c3c1CCC3)CCC2,?,1.03µM*,19.0%,?,1.46µM*,i
Cc1nn(CC(O)COc2ccc3c(c2)CCC3)c(C)c1Br (configuration not stated),9.8%,i,-1.3%,-12.4%,-9.4%,?
Cc1cc(C)nc(SCC(=O)c2ccc3c(c2)OCCO3)n1,14.6µM*,i,-0.2%,-0.3%,-3.3%,?
O=C(C1CCN(S(=O)(=O)c2cccs2)CC1)N1CCCCC1,3.2%,i,-16.3%,-3.8%,-0.3%,i
CN1CCN(c2ccccc2NC(=O)c2cccc(OCc3ccccc3)c2)CC1,0.6%,i,4.6%,17.8µM*,?,i
Cn1c(Cn2c(=O)sc3ccccc32)nnc1SCC(=O)N1CCN(c2ccccc2)CC1,-2.4%,i,2.8%,0.5%,-1.1%,i
Cc1oncc1C(=S)Nc1ccccc1,8.2µM*,i,6.51µM*,-3.1%,?,i
N#C/C(=C\c1c(Oc2ccc(Cl)cc2)nc2ccccn2c1=O)C(=O)NC1CCS(=O)(=O)C1 (configuration not stated),5.17µM*,?,?,?,-12.7%,i
COCc1cc(=O)n2[nH]cc(-c3ccccc3)c2n1,?,?,1.4%,-27.1%,-5.1%,?
COc1ccc(C(=O)Nc2ccc(S(=O)(=O)N(Cc3ccccc3)c3ccccc3)cc2)cc1,.,i,.,.,.,2.31µM*
CCOC(=O)N1CCN(C(=O)COC(=O)c2ccc(N(C)C)cc2)CC1,-3.4%,i,-3.9%,6.2%,0.5%,20.6µM*
